TDP1 cell CPT: DT40-hTDP1 cell growth loss with CPT | chicken DT40 Tdp1-/-;hTDP1 cells + 20 nM CPT, ATP luminescence, 48 h | actives 12% (n = 420,000) | Potency, µM (top dose mostly 46.2 µM), inactives show at the top dose activity change, negative = growth inhibition, hits mostly inhibitors; also: potency is read from the fitted curve at half-maximal effect; % is scaled to controls: 0 for no effect and ±100 for the full control effect; nearly all actives have a fitted effect of over 55% in size
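Chicken DT40 Tdp1-/- cells complemented with human TDP1, 400 cells/well, exposed to compounds plus 20 nM camptothecin for at least 48 h at 37 C; viability read as ATP content by CellTiter-Glo luminescence.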
IL-1B inflam inh: inhibitors of inflammasome signaling (IL-1 beta secretion); THP-1 LPS/ATP IL-1B secretion, AlphaLISA, 16 h; stronger effect = lower value; actives 4.7% (n = 360,000); activity change, % at 57.5 µM; AID 743279; in the data active = activity change below about -50%; inconclusive = mostly about -30% to -49%; also: % is scaled to controls: 0 for no effect and ±100 for the full control effect
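Secreted IL-1B measured by AlphaLISA bead assay after 16 h compound exposure of THP-1 cells; compounds (final up to 57.5 uM) added 1 h before LPS (250 ng/mL) and ATP (1.25 mM) stimulation; lower signal means less secretion.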
HepG2 viability: kills HepG2 cells in TGF-b inhibitor counter-screen; HepG2 CAGA-GFP viability, ATP luminescence, 18 h; Potency, µM (titrated, usually from 46.1 µM), for the others: at the highest dose activity change, negative = cytotoxicity, actives largely listed as cytotoxic; actives 0.76% (n = 410,000); AID 588856; also: potency is read from the fitted curve at half-maximal effect
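HepG2 CAGA-GFP cells (1000/well, DMEM with 1% FBS) received compound, then TGF-beta at 500 pg/mL final, and were incubated 18 hours at 37 degrees C. Viability was read by CellTiter-Glo luminescence. Media-only wells were set as complete cell-killing and DMSO as no toxicity.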
TGFb SMAD3 inh: TGF-b pathway inhibition | HepG2 CAGA-GFP TGF-b/SMAD3 reporter, GFP fluorescence, 18 h; TGF-beta stimulated, 500 pg/mL final | Potency, µM (top dose mostly 46.1 µM), inactives show at the highest dose activity, negative = inhibition, hits mostly inhibitors | actives 1.2% (n = 410,000); also: potency is read from the fitted curve at half-maximal effect; % is scaled to controls: 0 for no effect and ±100 for the full control effect; nearly all actives have a fitted effect of over 65% in size
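GFP signal (ex488/em500-530) from TGF-beta-stimulated HEPG2 CAGA-GFP cells, 500 pg/mL final, 18 h at 37 degrees C in DMEM plus 1% FBS, normalized to unstimulated and DMSO-stimulated controls.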
DT40 TDP1 no CPT: qHTS for Inhibitors of human tyrosyl-DNA phosphodiesterase 1 (TDP1): qHTS in cells in absence of CPT; DT40 Tdp1-/- hTDP1 cells, no CPT, ATP luminescence, 48 h; Potency, µM (doses to about 46.2 µM), without a hit: at the top dose activity change, negative = growth inhibition, actives largely listed as inhibitors; actives 15% (n = 420,000); AID 686978, 2013; also: potency is read from the fitted curve at half-maximal effect; % is scaled to controls: 0 for no effect and ±100 for the full control effect; nearly all actives have a fitted effect of over 55% in size
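Chicken DT40 Tdp1-/- cells stably complemented with human TDP1 were seeded at 400 cells/well with DMSO in place of 20 nM camptothecin. After compound pinning, cells grew at least 48 hr at 37 °C; viability read by CellTiter-Glo luminescence.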
TDP1 block: blocks human tyrosyl-DNA phosphodiesterase 1. Q9NUW8. actives 0.28% (n = 350,000). recombinant TDP1, AlphaScreen DNA substrate cleavage. Potency, µM (top dose mostly 130 µM), for inactives: at the highest dose activity change, negative = inhibition, most hits filed as inhibitors; also: potency is read from the fitted curve at half-maximal effect; % is scaled to controls: 0 for no effect and ±100 for the full control effect; nearly all actives have a fitted effect of over 40% in size
Target sequence (Q9NUW8 whole entry, looked up): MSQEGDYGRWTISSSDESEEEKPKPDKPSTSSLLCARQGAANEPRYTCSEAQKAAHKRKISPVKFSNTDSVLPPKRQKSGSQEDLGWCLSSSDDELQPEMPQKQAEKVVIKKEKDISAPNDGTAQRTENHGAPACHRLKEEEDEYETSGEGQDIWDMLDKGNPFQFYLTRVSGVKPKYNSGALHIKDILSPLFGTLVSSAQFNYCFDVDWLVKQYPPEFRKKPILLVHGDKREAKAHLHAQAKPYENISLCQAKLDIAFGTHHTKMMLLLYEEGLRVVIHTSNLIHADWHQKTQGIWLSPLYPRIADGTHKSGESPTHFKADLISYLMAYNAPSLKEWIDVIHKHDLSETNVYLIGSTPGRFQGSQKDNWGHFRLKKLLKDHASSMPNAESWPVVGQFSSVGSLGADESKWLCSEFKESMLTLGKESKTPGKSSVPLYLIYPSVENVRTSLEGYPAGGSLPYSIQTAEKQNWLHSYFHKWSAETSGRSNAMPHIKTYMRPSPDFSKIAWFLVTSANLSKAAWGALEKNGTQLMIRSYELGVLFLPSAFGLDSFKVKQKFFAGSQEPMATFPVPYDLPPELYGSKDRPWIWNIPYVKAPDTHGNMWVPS
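Recombinant human Tdp1 (E. coli-expressed, 1 nM final) preincubated with compounds 15 min at room temperature, then 5'-biotin/3'-phosphotyrosine-FITC DNA substrate (15 nM final) added for 5 min. AlphaScreen beads (10 ug/ml final) added 10 min; cleavage lowers signal.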
The depositor's hits bear a star; i = inactive; ? = inconclusive; / = no result shown; [ ] = another dose, or the depositor's remark. Most compounds without a hit are left out; they make up all but 19% or so of the library. Unless noted, calls follow the shape of the dose curve; as a rule, active = well fitted curve in the direction sought with a large enough effect; inconclusive = small, poorly fitted or top-dose-only effect, or another doubt; inactive = no such curve, though single readings can be large; an effect the other way counts as inactive or inconclusive.

SMILES | TDP1 cell CPT | IL-1B inflam inh | HepG2 viability | TGFb SMAD3 inh | DT40 TDP1 no CPT | TDP1 block
O=[N+]([O-])c1ccc(O)c(NC(=S)Nc2ccccc2)c1 | -22% | 11 | -8% | -5% | -12% | -1%
C/C(=N\NC(=O)CNC(=O)c1cccs1)c1ccc(Cl)c(Cl)c1 | 2.6µM* | -19 | -5% | -21% | ? | 2%
CCC[n+]1c(C)sc2c3c(ccc21)CCCC3 | 1.8µM* | -97* | -4% | -36% | 2.3µM* | -5%
Cc1cccc(NC(=O)c2ccccn2)c1C | ? | 0 | -15% | -21% | ? | 4%
Cc1cccc2nc(-c3ccccn3)c(Nc3ccccc3)n12 | 4.1µM* | / | -40% | ? | 4.1µM* | 11%
CC1Cc2ccccc2N1C(=O)c1ccc2c(c1)OCO2 (stereo not drawn) | ? | -64* | 5% | 16% | -8% | /
CCc1ccc(NCc2cc3cc4c(cc3n(CC(=O)Nc3ccccc3OC)c2=O)OCCO4)cc1 | / | / | -1% | 10% | / | 8%
C=CCNC(=O)CSc1nc2ccccc2c(=O)n1CCc1ccc(OC)c(OC)c1 | ? | -17 | -34% | -20% | ? | /
CN(CC(=O)Nc1ccc(S(=O)(=O)N2CCCC2)cc1)Cc1c(F)cccc1Cl | 15µM* | -60* | -4% | -13% | 16µM* | -3%
Cc1ccc(O)c(C(=O)/C=C/c2ccc3c(c2)OCCO3)c1 | 16µM* | -52* | -40% | ? | 16µM* | 8%
O=S(=O)(c1ccc(Cl)cc1)c1nnn2c1nc(NC1CCCCC1)c1sccc12 | ? | / | -16% | 43% | ? | 3%
CCOC(=O)C12CC1/C(=N/O)c1ccccc1O2 (stereo not drawn) | / | / | / | / | / | 8%
C[C@@]12C=Cc3occc3[C@H]1CC[C@]13CC(=O)[C@@H](CC[C@H]12)C3 | / | / | -35% | ? | / | 7%
Cc1c(N2C(=O)/C(=C/c3ccc(N(C)C)cc3)N(C)C2=S)c(=O)n(-c2ccccc2)n1C | 4% | -22 | -13% | -3% | -21% | /
CC(C)Sc1nnc(Cn2c(=O)sc3ccccc32)n1-c1ccccc1 | ? | 7 | 2% | 11% | ? | -8%
CC(=O)Nc1ccc(S(=O)(=O)NCCc2csc3nc(-c4cccc(C)c4)nn23)cc1 | ? | / | -6% | ? | 21µM* | 0%
COc1ccc(CCN(Cc2cccs2)S(=O)(=O)c2ccc(S(=O)(=O)N3CCC(C)CC3)cc2)cc1OC | -28% | 7 | 1% | -5% | ? | 0%
Cc1cccc(-n2ncc3c2CCCC3NC(=O)C2CCOCC2)c1C (stereo not drawn) | ? | i | -23% | -3% | 15µM* | 2%
Cc1ccc(OCC(=O)Nc2cccc(S(=O)(=O)N3CCCCCC3)c2)c([N+](=O)[O-])n1 | ? | -4 | -30% | ? | 16µM* | -5%
Cc1ccc(NC(=O)Cn2c(=O)n(Cc3ccccc3)c(=O)c3sc4ccccc4c32)cc1 | 5.8µM* | / | 3% | -1% | 5.8µM* | 1%
Cc1noc(C)c1-c1nc(NCCN2CCOCC2)c2ccccc2n1 | -3% | / | / | / | -6% | /
COC(=O)c1cc(OC)c(OC)cc1NCC(=O)Nc1ccc(OC)c(OC)c1 | 21µM* | 7 | -8% | -7% | 13µM* | 0%
O=C(N/N=C/c1cc([N+](=O)[O-])ccc1O)c1cccc2cc[nH]c12 | 6.5µM* | 232 | -83% | 13µM* | 4.1µM* | 8%
O=C1/C(=C/c2ccc(O)c([N+](=O)[O-])c2)SC(=S)N1Cc1ccccc1 | ? | 9 | -20% | -11% | 18µM* | 9%
COc1ccc(OC)c(S(=O)(=O)Nc2cc3c4c(c2)CC(=O)N4CCC3)c1 | ? | 43 | -5% | 2% | 15µM* | /
SMILES | TDP1 cell CPT | IL-1B inflam inh | HepG2 viability | TGFb SMAD3 inh | DT40 TDP1 no CPT | TDP1 block
O=[N+]([O-])c1ccc(/C=N/Nc2nc(-c3ccccc3)c3cc(Br)ccc3n2)o1 | 16µM* | -22 | 1% | 23% | 21µM* | 5%
CC(C)N1CCC1(C)C(=O)Nc1cccc2ccccc12 (stereo not drawn) | ? | 12 | -18% | -11% | ? | /
Cc1cccc(C)c1NS(=O)(=O)c1ccc(NS(=O)(=O)c2ccc3c(c2)OCCO3)cc1 | ? | / | -16% | -10% | ? | /
Cc1c(C(=O)Nc2ccccc2F)cnn1-c1ccccc1 | ? | 0 | -11% | 18% | ? | 4%
CCS(=O)(=O)c1ncc(Cl)c(C(=O)Nc2ccccc2OC)n1 | 1µM* | -94* | -29% | 3.5µM* | 1µM* | /
CCOC(=O)c1ccc(NC(=O)CSc2nc3cc4ccccc4cc3[nH]2)cc1 | 23µM* | / | -36% | -17% | 18µM* | -1%
CCCCCCN1C[C@@H](n2cc(COC(=O)c3ccccc3)nn2)[C@H](O)C[C@@H]1c1ccccc1 | ? | 25 | -61% | ? | ? | /
O=C(N/N=C1/C[C@@H](O)[C@@H](O)[C@@H]2[C@H]3C(=O)N(c4ccc(F)cc4F)C(=O)[C@@H]3CC[C@H]12)OCc1ccccc1 | / | / | / | / | / | 10%[21 µM]
c1coc(CNc2nc(N3CCCCC3)nc3ccccc23)c1 | 26µM* | -58* | -45% | 10µM* | 18µM* | 8%
COc1ccc(C(C(=O)NC2CCCCC2)N(C(=O)Cc2c[nH]c3ccccc23)c2ccccc2C)cc1OC (stereo not drawn) | ? | -61* | 13% | -15% | 21µM* | 6%
CCOc1c(Cl)cc(CNc2ccc3[nH]c(=O)[nH]c3c2)cc1OC | 23µM* | / | -12% | 3% | ? | 9%
CCc1nn2c(=O)c(S(=O)(=O)Nc3ccc(Br)cc3F)c(C)nc2s1 | -28% | / | -3% | 0% | -25% | 5%
O=C(N/N=C/c1c[nH]c2ccccc12)c1cc(-c2ccc3ccccc3c2)n[nH]1 | 3.7µM* | -99* | -39% | 16µM* | ? | -2%
Cc1ccc(-c2nc(C#N)c(NCc3ccco3)o2)cc1 | -20% | -9 | 3% | ? | ? | 7%
CCc1nc2ccc(C(=O)N3CCN(c4ccc(Cl)cc4)CC3)cc2nc1CC | ? | -15 | -16% | -13% | ? | 3%
CCCCNC(=O)CSc1nc(COc2ccccc2)nc2ccccc12 | -12% | -99* | -4% | ? | ? | 3%
Cc1cc(C)c(C)c(S(=O)(=O)N2CCN(c3ncnc4ccccc34)CC2)c1C | 10µM* | 9 | -37% | ? | 8.2µM* | 0%
